High-throughput results from PubChem BioAssay.
Sampled rows, rich in hits. Any-hit rate of the full collection: about 1.1%.
IL1B NFkB pot – enhancers of NFkB p65 translocation in HUVEC – imaging, IL-1B stimulus, high-content imaging, primary screen. 94,000 compounds, 0.3% hits. HUVEC IL-1B NFkB p65 nuclear translocation imaging. activation, % at 2 µM;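 active = activation above 40%, about the mean plus 3 SD, also judged a hit on visual image review; inconclusive = activation above 40% but not a hit on visual review; inactive = activation not above 40% and no visual hit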;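 also: percent activation is computed from the nuclear over cytoplasmic p65 intensity ratio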
sEH inhibitor – soluble epoxide hydrolase inhibitors, primary screen, biochemical, human sEH. AID 707, 2007. inhibition, % at 2 µM. 91,000 compounds, 0.34% hits. recombinant human sEH enzymatic activity assay. Bifunctional epoxide hydrolase 2 (Homo sapiens), P34913; in the data active = inhibition above about 80%
Target sequence (P34913 whole entry, looked up): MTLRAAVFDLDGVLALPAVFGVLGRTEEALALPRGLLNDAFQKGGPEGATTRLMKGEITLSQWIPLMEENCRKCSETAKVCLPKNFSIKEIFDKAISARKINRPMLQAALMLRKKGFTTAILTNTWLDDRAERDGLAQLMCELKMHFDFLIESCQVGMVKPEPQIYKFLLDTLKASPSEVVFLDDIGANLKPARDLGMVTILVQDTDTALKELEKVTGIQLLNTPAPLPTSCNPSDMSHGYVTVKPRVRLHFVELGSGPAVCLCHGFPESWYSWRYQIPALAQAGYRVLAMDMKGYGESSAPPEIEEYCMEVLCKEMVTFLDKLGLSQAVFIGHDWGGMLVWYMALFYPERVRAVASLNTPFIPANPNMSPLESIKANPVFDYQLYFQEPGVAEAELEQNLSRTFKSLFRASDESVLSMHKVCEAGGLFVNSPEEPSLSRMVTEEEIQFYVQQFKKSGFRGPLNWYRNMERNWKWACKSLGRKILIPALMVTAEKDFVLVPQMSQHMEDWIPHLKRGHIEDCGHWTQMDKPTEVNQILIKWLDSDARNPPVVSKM
IL1B NFkB inh – inhibitors of IL-1B driven NFkB p65 nuclear import, primary screen, imaging, HUVEC, IL-1B stimulus, high-content imaging; 94,000 compounds, 0.43% hits; HUVEC IL-1B NFkB p65 nuclear translocation imaging; AID 796, 2007; inhibition, % at 2 µM;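 active = inhibition above about 30% together with a positive call from visual inspection of the well image, limit read from the data; inconclusive = inhibition above a set limit but visual check negative; inactive = inhibition not above a set limit, visual check negative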;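 also: nuclear over cytoplasmic p65 intensity ratio measured by imaging; 0% = IL-1B stimulated DMSO wells and 100% = unstimulated DMSO wells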
IL1B cytotox – cytotoxicity in IL-1B stimulated HUVEC, primary screen, cytotoxicity control for IL-1B NFkB translocation project, imaging, Hoechst nuclear count, IL-1B stimulus; HUVEC cell count loss; cell count reduction, % at 2 µM; 94,000 compounds, 0.41% hits;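 active = cell count reduction more than 3 SD above the screen-wide mean, cut at about 70% in these data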;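 also: normalized per plate to untreated control cells as the no-loss baseline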
sEH act – soluble epoxide hydrolase activators, primary screen, biochemical, human sEH. activation, % at 2 µM. purified human sEH enzymatic activity, activator screen. Bifunctional epoxide hydrolase 2 (Homo sapiens), P34913. 91,000 compounds, 0.04% hits; in the data active = activation above about 37%
An asterisk follows results filed as active; u = inconclusive; x = no result shown.

SMILES	IL1B NFkB pot	sEH inhibitor	IL1B NFkB inh	IL1B cytotox	sEH act
Cc1ccc2nc(SCC(=O)Nc3ccc4sc(C)nc4c3)c(C#N)cc2c1	8	24	-8	2	-25
C/C(=N\NC(=S)NC(C)C)c1ccc(-n2ccnc2)cc1	2	-1	-2	12	0
Cc1oc(-c2ccccc2F)nc1CN1CCC(C(=O)NCCC2=CCCCC2)CC1	4	89*	-4	-14	-89
Cc1cc(O)c(-c2n[nH]c3c2C(c2cccc(O)c2)N(Cc2cccnc2)C3=O)cc1Cl (centres undefined)	1	6	-1	-4	-3
CC(=O)NCCn1c(SCC(=O)NCCC(C)C)nc2ccccc2c1=O	-99	-5	99*	2	4
O=C(CCSc1nc(-c2ccco2)cc(C(F)(F)F)n1)NCc1cccs1	47*	38	-47	-40	-34
CCOC(=O)c1cc(C)sc1NC(=O)c1ccc(Cl)s1	-11	4	11	8	-2
COc1ccc([N+](=O)[O-])cc1C1NN=C(c2ccccc2O)S1 (centres undefined)	-33	0	33*	4	0
COc1ccc(-n2c(C)cc(C(=O)Cn3c(NCCO)nc4ccccc43)c2C)cc1	41*	-3	-41	4	4
CC1CCCN(Cc2nc3c(c(=O)n(C)c(=O)n3C)n2CCCc2ccccc2)C1 (centres undefined)	24	16	-24	7	-13
O=C(NO)c1ccc(C(=O)N(C2CCCCC2)C2CCCCC2)cc1	44*	6	-44	1	-6
Clc1ccccc1-c1nnc2sc(-c3ccccn3)nn12	0	-36	0	15	38*
Cc1c(NC(=O)CSc2nc3ccccc3s2)c(=O)n(-c2ccccc2)n1C	21	-13	-21	3	10
Cc1ccc(C)c(N(C(=O)CS(=O)CC(=O)Nc2ccc3c(c2)OCO3)C(C)C(=O)NC2CCCC2)c1 (centres undefined)	2	-4	-2	-2	4
O=C(CSc1ncc(-c2ccccc2)nn1)NCc1ccco1	10	10	-10	-6	-7
CC(C)Nc1nc(NC(C)C)nc(N(C)n2cnnc2)n1	9	-4	-8	-11	6
COc1ccc(S(=O)(=O)N(C)CC(=O)Nc2ccc3c(c2)OCO3)cc1OC	-7	14	7	81*	-11
Cc1nnc(Oc2ccccc2F)c2ccccc12	-2	-12	2	4	12
Cc1cn(C(=O)C(C)N2C(=O)c3ccccc3C2=O)c(C)n1 (centres undefined)	6	-16	-6	87*	16
C/C(=N\NC(=O)CSCc1cccc(Br)c1)c1ccc([N+](=O)[O-])cc1	-8	-1	8	34	-1
CCN(CC)c1ccc2cc(C=O)c(=O)oc2c1	72*	-6	-72	-7	9
O=Cc1cc2ccccc2nc1SCc1ccc(Cl)c(Cl)c1	-34	-13	34*	65	14
Cc1cc(Oc2ccc(C#N)cc2)nc(N2CCOCC2)n1	-37	7	37*	-16	-4
Cc1cccc(N2CCN(C(=O)c3ccc(CS(=O)(=O)c4ccccc4C)o3)CC2C)c1 (centres undefined)	49*	2	-48	7	-1
CCOc1ccc(NC(=O)CCCOc2cc(=O)n(C)c3ccccc23)cc1	10	19	-10	-7	-17
SMILES	IL1B NFkB pot	sEH inhibitor	IL1B NFkB inh	IL1B cytotox	sEH act
Cc1cc(=O)oc2cc(OC(=O)CCN3C(=O)c4ccccc4C3=O)ccc12	3	-11	-3	-61	13
COc1ccc(S(=O)(=O)N2C3CCC2CC(NC(=O)NC2CCCCC2)C3)cc1 (centres undefined)	25	98*	-25	-11	-98
CC(C)n1c(SCCCc2ccccc2)nc2c1c(=O)[nH]c(=O)n2C	-38	-21	38*	11	20
O=C(Nn1c(-c2ccc(F)cc2)nc2ccccc2c1=O)C1CCCCC1	10	-12	-10	-130	11
CCC(C)Sc1nc2c(c(=O)[nH]c(=O)n2C)n1C (centres undefined)	7	8	-7	91*	-9
COC(=O)c1cc(OC)c(OC)cc1NC(=S)N1CCCCC1	12	-1	-12	-19	1
CCC(=O)c1ccc(N2CCCC2)c(F)c1	22	-39	-22	-3	39*
O=C1C(c2ccc(F)cc2)N(C2CCCCC2)C(=O)CN1C1CCCC1 (centres undefined)	128*	5	-128	-9	-5
COc1ccccc1-c1cc(C(=O)N/N=C/c2cccs2)c2ccccc2n1	3	12	-3	21	-11
COC(=O)CSc1nnc(CNC(=O)c2cc(OC)c(OC)c(OC)c2)n1C	-12	20	12	78*	-23
OCCNCCCOc1ccc(Cl)cc1Br	-5	-31	5	-19	32
CCOC(=O)C1(S(=O)(=O)c2ccc(Cl)cc2)CCN(Cc2ccc(C)cc2)CC1	3	-5	-3	21	11
O=C(NC12CC3CC(CC(C3)C1)C2)N1CCC(O)(c2ccc3c(c2)OCO3)CC1	0	88*	0	38	-88
COc1ccc(C(=O)Nc2n[nH]c(-c3ccncc3)n2)cc1	9	5	-9	-52	-4
O=C(Cn1c(=O)sc2ccccc21)Nc1ccccc1C(=O)O	9	2	-8	-6	-1
O=C(Nc1ccc(Cl)c(C(F)(F)F)c1)C1CCCN(S(=O)(=O)c2cnc[nH]2)C1 (centres undefined)	14	92*	-14	-74	-92
Nc1nc2ccc(S(=O)(=O)c3ccc4nc(N)sc4c3)cc2s1	4	8	-4	-21	-8
COc1ccc2cc(CN(CCc3ccccc3)Cc3nnnn3Cc3ccco3)c(=O)[nH]c2c1	168*	4	x	0	-7
CCOC(=O)c1ccc(NC(=O)CCc2nc(-c3cccc(C)c3)no2)cc1	-99	12	99*	87*	-14
CN(C)c1ccc(/C=N/NC(=O)c2ccc(Cl)cc2)cc1	-50	7	50*	-30	-4
COc1ccc(S(=O)(=O)N2c3cc(Cl)ccc3Oc3nc4ccccc4nc32)cc1	-22	0	22	32	3
COc1ccc(NC(=O)c2cc(OC)c(OC)c(OC)c2)cn1	-48	-1	48*	-36	1
O=C(CC1C(=O)NCCN1C(=O)c1ccc(F)cc1)OCc1ccccc1 (centres undefined)	13	-13	-13	92*	11
O=C(c1ccccc1)N1CCN(C2c3cccc4cccc(c34)C2NS(=O)(=O)c2ccccc2)CC1 (centres undefined)	x	1	x	x	0
O=C(NCCc1c[nH]c2ccccc12)C1CCC(Cn2c(=S)[nH]c3ccccc3c2=O)CC1 (centres undefined)	13	95*	-13	-1	-95
Cc1ccc(C(=O)CSc2nc(C)cc(C)c2C(N)=O)cc1	-6	2	6	-35	0
O=C(C1CCCCN1S(=O)(=O)c1ccccc1)N1CCCCC1 (centres undefined)	-52	0	52*	10	-1
O=C1OC(c2ccc(Cl)cc2)/C(=C(/O)c2ccccc2)C1=O (centres undefined)	-9	-5	9	4	5
